Growth data for seven compounds are collected here from PubChem BioAssay (NCI).

Compounds without any hit were thinned out: in the full panel of roughly 83,000, 20% have a hit.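 Treatment: one concentration, 48 hours, 96-well format. Scoring: percent growth, with anything below 10 considered active.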 Values without a mark were called inactive. Calls of active or inactive are those of the source.

Test systems include SK-MEL-2 melanoma; EKVX NSCLC; SN12C renal; UO-31 renal; TK-10 renal; ACHN renal; CAKI-1 renal; A498 renal; CCRF-CEM leukemia; MOLT-4 leukemia; SR leukemia; RPMI-8226 leukemia; OVCAR-8 ovarian; OVCAR-5 ovarian; OVCAR-4 ovarian; SK-OV-3 ovarian; IGROV1 ovarian; OVCAR-3 ovarian; HS 578T breast; NCI/ADR-RES ovarian.
Common to all, as to assay: NCI-60 one-dose screen, 48 h (100 = growth as untreated, 0 = no growth, -100 = all killed)
What all share (conditions): 10 µM unless noted

As to `CNC(=O)c1cc(Oc2ccc3nc(NC(=O)c4cc(C(F)(F)F)cc(C(F)(F)F)c4)sc3c2)ccn1`, the growth with SK-MEL-2 melanoma was -18.5% (active); with EKVX NSCLC, 23.3%; in the assay with SN12C renal, 10.5%; with UO-31 renal, 6.1% (active); in the assay with TK-10 renal it was 16.6%; with ACHN renal it was 14.9%. In addition, the growth in the assay with CAKI-1 renal was 11%; in the assay with A498 renal, -11.4% (active); in the assay with CCRF-CEM leukemia, 16.8%; with MOLT-4 leukemia, 8.03% (active); in the assay with SR leukemia it was 12.5%; in the assay on RPMI-8226 leukemia, 9.36% (active). The growth in the assay with OVCAR-8 ovarian is 20.8%; with OVCAR-5 ovarian it was 51.6%; in the assay with OVCAR-4 ovarian, 15.8%; in the assay on SK-OV-3 ovarian, -2.45% (active); in the assay with IGROV1 ovarian it was 30.9%; with OVCAR-3 ovarian, 12%. Besides, the growth is 32.1% with HS 578T breast and 12.9% with NCI/ADR-RES ovarian.
For the compound `CC(C)=CC(=O)C1C(=O)c2ccccc2C1=O`, the growth with SK-MEL-2 melanoma was 102%; with EKVX NSCLC, 99.4%; in the assay with SN12C renal it was 95.1%; with UO-31 renal, 92.3%; in the assay on TK-10 renal it was 108%; with ACHN renal, 97.1%. In addition, the growth with CAKI-1 renal is 81%; with A498 renal it was 87.6%; with CCRF-CEM leukemia, 98.1%; with MOLT-4 leukemia, 103%; in the assay with SR leukemia it was 91.3%; with RPMI-8226 leukemia, 103%. Moreover, the growth is 97.8% in the assay with OVCAR-8 ovarian; 97.3% in the assay on OVCAR-5 ovarian; 102% in the assay on OVCAR-4 ovarian; 90.4% in the assay on SK-OV-3 ovarian; 70.5% with IGROV1 ovarian; 95.7% in the assay on OVCAR-3 ovarian. The growth with HS 578T breast was 102%; in the assay with NCI/ADR-RES ovarian, 108%.
In the case of `COc1ccc(CNc2ccc3nc(CCC4CCCCC4)[nH]c3c2)cc1`, the growth with SK-MEL-2 melanoma is 87%; in the assay with EKVX NSCLC, 79.1%; in the assay on SN12C renal it was 68%; with UO-31 renal, 33.9%; in the assay on TK-10 renal, 86.4%; in the assay with ACHN renal it was 93.4%. In addition, the growth in the assay with CAKI-1 renal was 72.2%; in the assay with A498 renal, 53.2%; with CCRF-CEM leukemia, 69.2%; in the assay on MOLT-4 leukemia it was 52.9%; with SR leukemia it was 46.8%; in the assay with RPMI-8226 leukemia it was 40.2%. Further, the growth was 73.6% in the assay on OVCAR-8 ovarian; 83.4% in the assay on OVCAR-5 ovarian; 40.1% in the assay on OVCAR-4 ovarian; 82% in the assay with SK-OV-3 ovarian; 61% in the assay on IGROV1 ovarian; 75.4% with OVCAR-3 ovarian. Besides, the growth is 79.7% in the assay with HS 578T breast and 70.3% in the assay on NCI/ADR-RES ovarian.
For the compound `Cc1ccc(-c2nn(CC(=O)N3CCOCC3)c(N)c2C#N)cc1`, the growth is 103% in the assay on SK-MEL-2 melanoma; 102% with EKVX NSCLC; 102% in the assay on SN12C renal; 84.7% with UO-31 renal; 105% with TK-10 renal; 101% in the assay with ACHN renal. The growth with CAKI-1 renal is 87.3%; in the assay with A498 renal, 91.3%; with CCRF-CEM leukemia it was 101%; in the assay with MOLT-4 leukemia it was 103%; in the assay on SR leukemia it was 99%; with RPMI-8226 leukemia, 108%. The growth is 99.8% in the assay with OVCAR-8 ovarian; 105% in the assay with OVCAR-5 ovarian; 91.8% with OVCAR-4 ovarian; 109% in the assay on SK-OV-3 ovarian; 106% with IGROV1 ovarian; 113% in the assay with OVCAR-3 ovarian. Moreover, the growth with HS 578T breast was 93.1%; in the assay with NCI/ADR-RES ovarian, 108%.
Turning to `COC(=O)c1c(C(=O)OC)c2ccc3c4ncccc4ccc3n2c1C(=O)c1ccc(C)cc1`, the growth in the assay with SK-MEL-2 melanoma is 83.2%; in the assay with EKVX NSCLC, 83.2%; in the assay on SN12C renal it was 100%; in the assay on UO-31 renal, 74.3%; with TK-10 renal, 93.4%; in the assay on ACHN renal it was 77.1%. In addition, the growth in the assay with CAKI-1 renal was 83.9%; with A498 renal, 92.8%; in the assay with CCRF-CEM leukemia, 71.2%; with MOLT-4 leukemia, 73.3%; in the assay with SR leukemia, 75.8%; in the assay with RPMI-8226 leukemia, 84.1%. The growth with OVCAR-8 ovarian was 82.7%; in the assay on OVCAR-5 ovarian, 87.1%; in the assay with OVCAR-4 ovarian, 90.9%; in the assay with SK-OV-3 ovarian, 87.8%; in the assay with IGROV1 ovarian, 94.4%; in the assay with OVCAR-3 ovarian, 102%. For the same compound, the growth in the assay on HS 578T breast was 96.3%; in the assay with NCI/ADR-RES ovarian it was 92.7%.
As for `N=C(N)c1ccc(-c2ccc(-c3ccc(Cl)cc3Cl)s2)nc1`, the growth in the assay with SK-MEL-2 melanoma was 109%; in the assay on EKVX NSCLC, 93.6%; with SN12C renal, 81%; with UO-31 renal it was 91.3%; with TK-10 renal it was 122%; with ACHN renal, 74.2%. In addition, the growth in the assay on CAKI-1 renal was 39.1%; in the assay with A498 renal, 104%; in the assay on CCRF-CEM leukemia it was 39.1%; in the assay on MOLT-4 leukemia, 13.5%; with SR leukemia, 5.54% (active); with RPMI-8226 leukemia, 0.186% (active). For the same compound, the growth in the assay with OVCAR-8 ovarian was 36.2%; in the assay with OVCAR-5 ovarian it was 80.2%; in the assay on OVCAR-4 ovarian it was 98.2%; in the assay on SK-OV-3 ovarian it was 91.3%; in the assay with IGROV1 ovarian it was 50.6%; in the assay on OVCAR-3 ovarian, 64.4%. Also, the growth in the assay with HS 578T breast is 90.1%; in the assay on NCI/ADR-RES ovarian, 96.7%.
For `CC1(C)CC[C@]2(CO)CC[C@]3(C)[C@H](CC[C@@H]4[C@@]5(C)CC[C@H](O)C(C)(C)[C@@H]5CC[C@]43C)[C@H]2[C@H]1O`, the growth is 104% in the assay on SK-MEL-2 melanoma; 106% in the assay with EKVX NSCLC; 65.6% in the assay with SN12C renal; 114% with UO-31 renal; 58.7% in the assay on TK-10 renal; 77.2% in the assay on ACHN renal. The growth is 99.9% in the assay with CAKI-1 renal; 91.5% in the assay on A498 renal; 98.5% in the assay on CCRF-CEM leukemia; 86.3% in the assay on MOLT-4 leukemia; 56.2% in the assay with SR leukemia; 100% in the assay with RPMI-8226 leukemia. For the same compound, the growth with OVCAR-8 ovarian was 64.5%; in the assay with OVCAR-5 ovarian, 114%; with OVCAR-4 ovarian, 58.5%; in the assay with SK-OV-3 ovarian it was 92.3%; in the assay on IGROV1 ovarian it was 102%; in the assay with OVCAR-3 ovarian it was 74.7%. Further, the growth is 7.22% (active) in the assay with HS 578T breast and 80.8% in the assay with NCI/ADR-RES ovarian.
